This is an account of results in PubChem BioAssay (Tox21).

Records with an inconclusive call do not appear. Unmarked numbers belong to inactive results. The source made the active and inactive calls. Calls come from the whole dose curve; as a rule, active = well fitted activation curve with a large enough effect in the repeat runs; inconclusive = weak or mixed curves, or effect the other way; inactive = no such curve, though single readings can be large or run the other way.
% is set by controls: 0 for no effect and ±100 for the full control effect; potency is the fitted concentration of half-maximal effect.

A short description of the experiment: qHTS assay to identify small molecule agonists of the estrogen related receptor signaling pathway with the pleiotropic PPARgamma coactivator (PGC) from Tox21 10K library (AID 1224842). Note: nearly all actives have a fitted effect of over 15% in size. The following applies: PGC/ERR reporter cell line, luciferase ONE-Glo, 18 h; series mostly up to 92.4 µM; activation: at the top concentration. The text has this: National Center for Advancing Translational Sciences [NCATS] NIH Chemical Genomics Center [NCGC] U.S. Environmental Protection Agency [EPA] National Institutes of Environmental Health Sciences [NIEHS] National Toxicology Program [NTP] Assay overview: Estrogen related receptors (ERRs), the first orphan nuclear receptors discovered, play an important role in the control of cellular energy metabolism. ERRs are required for high-energy production in response to the environmental challenges. The pleiotropic PPARgamma coactivator (PGC) is a major partner of ERR and a key regulator in energy homeostasis. Together they have been implicated in the etiology of metabolic disorders such as Type 2 diabetes and metabolic syndrome. ERR-alpha was also identified as an adverse marker for breast cancer progression; ERR-alpha-positive tumors have a poor prognosis. To screen and to identify environmental compounds that perturb the PGC/ERR signaling pathways could provide valuable information for potential therapeutic or preventive measures in the treatment of metabolic disease. For identifying PGC/ERR agonists, PGC/ERR cell line (provided by NTP) has been used to screen Tox21 10K library.
Assay Protocol Summary: The PGC/ERR cells were dispensed at 2,000 cells/5 ul/well in 1536-well white plates using a Multidrop dispenser. After the assay plates were incubated at a 37 C/5% CO2 incubator for 6 hours, 23 nL of compounds dissolved in DMSO, positive and negative controls or DMSO only was transferred to the assay plate by a pin tool. The plates were incubated at 37 C for 18 hours. 4 ul/well of One-Glo reagent was added into the assay plates using a Flying Reagent Dispenser. After 30-minute incubation at room temperature, the luminescence intensity in the plates was measured using a ViewLux plate reader.
As for `COc1ccc(-c2ccc3cc(C(=O)O)ccc3c2)cc1C12CC3CC(CC(C3)C1)C2`, the “activation” value was 8.22% [at 42.5 µM].

As for `O=C1CCCCCN1SSN1CCCCCC1=O`, the “activation” value was -13.7%. Turning to `CC(C)CCCCCCCCCCCCCCC(=O)O`, the “activation” value is -9.72%. Same read-out and setting: in the case of `CCC(N)(CO)CO` it was 3.4%; in that of `CN(C)[C@@H]1C(=O)C(C(N)=O)=C(O)[C@@]2(O)C(=O)C3=C(O)c4c(O)ccc(Cl)c4[C@@H](O)[C@H]3C[C@@H]12`, -9.71% [at 42.5 µM]. Consider `Clc1ccc2cc3ccccc3cc2c1`, for which the Potency was 68.5 µM (active).

Consider `CC1=C(C(=O)OC(C)C)C(c2cccc([N+](=O)[O-])c2)C(C(=O)OC2CN(C(c3ccccc3)c3ccccc3)C2)=C(N)N1` (stereo not given), for which the “activation” value is -32.9% [at 42.5 µM]. On to `COc1cccc2c1C(=O)c1c(O)c3c(c(O)c1C2=O)C[C@@](O)(C(=O)CO)C[C@@H]3O[C@H]1C[C@H](N)[C@H](O[C@@H]2CCCCO2)[C@H](C)O1`, for which the Potency was 0.422 µM (active).

With `Cc1ccc(O)c2ncccc12`, the “activation” value is -13.7% [at 42.5 µM]. On the same count and under the same terms, in the case of `CN(C)C(=O)C1(N2CCCCC2)CCN(CC[C@@]2(c3ccc(Cl)c(Cl)c3)CN(C(=O)c3ccccc3)CCO2)CC1` it was -39.8%; in that of `CCCCCCCC[N+](CCCCCCCC)(CCCCCCCC)CCCCCCCC`, -39.5%. On the same count and under the same terms, with `CCCCC(CC)CN=C(N)NC(N)=NCCCCCCN=C(N)NC(N)=NCC(CC)CCCC` (stereo not given) the figure was -34.5% [at 42.5 µM]. For `N/C(=N\N=C\c1ccc(Cl)cc1)N/N=C/c1ccc(Cl)cc1`, the “activation” value is 1.13% [at 42.5 µM].

Regarding `N#CSc1ccc(N)c([N+](=O)[O-])c1`, the “activation” value is -22.5%.

With `CCCCc1oc2ccc(NS(C)(=O)=O)cc2c1C(=O)c1ccc(OCCCN(CCCC)CCCC)cc1`, the “activation” value was -35.3% [at 42.5 µM]. With `Cc1cc(CCN2CCN(c3nsc4ccccc34)CC2)cc2c1NC(=O)CC2(C)C`, the “activation” value is -42%.

With `Cc1cc(=O)oc2cc(N(C)C)ccc12`, the “activation” value is 10.1%.

With `[O-][n+]1ccccc1SSc1cccc[n+]1[O-]`, the activation was -33.7% [at 19 µM]. Turning to `O=C(O)c1ccc(Cl)c(Cl)c1`, the “activation” value was -3.78%.

For the compound `O=[N+]([O-])c1cc(Cl)c(Cl)c(Cl)c1Cl`, the “activation” value is -5.52%. The same measure, in the same setting: in the case of `CS(=O)(=O)CCNCc1ccc(-c2ccc3ncnc(Nc4ccc(OCc5cccc(F)c5)c(Cl)c4)c3c2)o1` it was -12.9% [at 42.5 µM]. In the case of `O=C(c1ccc(F)cc1)C1CCN(CCn2c(=O)[nH]c3ccccc3c2=O)CC1`, the “activation” value was -8.35% [at 42.5 µM]. Same read-out and setting: in the case of `CCCC(c1cc(C(C)(C)C)c(O)cc1C)c1cc(C(C)(C)C)c(O)cc1C` it was -37.8%; in that of `O=C1Cc2cc(CCN3CCN(c4nsc5ccccc45)CC3)c(Cl)cc2N1`, -14.4% [at 42.5 µM]; in that of `Cc1oc(-c2ccccc2)nc1CCC(=O)c1ccc(CC2SC(=O)NC2=O)cc1` (stereo not given), 0.304% [at 42.5 µM]. Turning to `Cc1[nH]cnc1C[C@H]1CCc2c(C)c3ccccc3n2C1=O`, the “activation” value was -27.5%.

In the case of `[Cl][Au]([Cl])[Cl]`, the “activation” value is -37.9%. Take `CN(C)[C@@H]1C(=O)C(C(N)=O)=C(O)[C@@]2(O)C(=O)C3=C(O)c4c(O)cccc4C[C@H]3C[C@@H]12`: the “activation” value was -16.3% [at 42.5 µM]. With `COc1cc(-c2ccc(N=C=O)c(OC)c2)ccc1N=C=O`, the “activation” value was 0.194% [at 42.5 µM]. Still for that read-out and setting: in the case of `O=C(OC[C@H]1O[C@@H](OC(=O)c2cc(O)c(O)c(OC(=O)c3cc(O)c(O)c(O)c3)c2)[C@H](OC(=O)c2cc(O)c(O)c(OC(=O)c3cc(O)c(O)c(O)c3)c2)[C@@H](OC(=O)c2cc(O)c(O)c(OC(=O)c3cc(O)c(O)c(O)c3)c2)[C@@H]1OC(=O)c1cc(O)c(O)c(OC(=O)c2cc(O)c(O)c(O)c2)c1)c1cc(O)c(O)c(OC(=O)c2cc(O)c(O)c(O)c2)c1` it was -3.36% [at 19 µM]. Same read-out and setting: with `O=C1C=CC(=O)N1` the figure was -36.7%; with `Oc1ccc(C2(c3ccc(O)cc3)CC3CC2C2CCCC32)cc1` (stereo not given), -13.6%. As for `CC/C(=C(\c1ccc(O)cc1)c1ccc(OCCN(C)C)cc1)c1ccccc1`, the “activation” value is -37.1%. On the same count and under the same terms, in the case of `CCN1/C(=C/C=C/c2sc3ccccc3[n+]2CC)Sc2ccccc21` it was -14.5% [at 19 µM]. On to `Cc1cccc(CN2CCN(C(c3ccccc3)c3ccc(Cl)cc3)CC2)c1` (stereo not given), for which the “activation” value was -12.1% [at 42.5 µM]. As to `O=C(NO)C1(NS(=O)(=O)c2ccc(Oc3ccc(F)cc3)cc2)CCOCC1`, the “activation” value is -11.7%. The same measure, in the same setting: with `COc1c(C)c2c(c(O)c1C/C=C(\C)CCC(=O)O)C(=O)OC2` the figure was -16.4% [at 42.5 µM].

As to `Cc1cccc2c1cc1ccc3cccc4ccc2c1c34`, the “activation” value is -0.233%. With `Oc1ccc(Cl)cc1Sc1cc(Cl)ccc1O`, the Potency result is “inactive”. For the compound `C[C@@H]1C[C@H]2[C@@H]3CCC4=CC(=O)C=C[C@]4(C)[C@@]3(Cl)[C@@H](O)C[C@]2(C)[C@@]1(OC(=O)c1ccco1)C(=O)CCl`, the “activation” value is -16.3% [at 42.5 µM].
